Compounds without any hit were thinned out: in the full panel of roughly 83,000, 20% have a hit.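 Testing used 96-well plates and a 48-hour single-concentration exposure. Example: -40 means 40% of the starting cells died.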 The source made the active and inactive calls. Rule for the calls: active = growth percent below 10; inactive = the rest.
What follows are molecules tested on SN12C renal (assay: NCI-60 one-dose screen, 48 h (100 = growth as untreated, 0 = no growth, -100 = all killed)). Settings: 10 µM unless noted.
`COc1ccc2c(c1)CC[C@@H]1[C@@H]2CC[C@]2(C)[C@@H](O)C(=O)C[C@@H]12` was tested, and the growth was 96.1% (inactive). With `C[C@@H]1CN(c2nc3c(cc2F)c(=O)c(C(=O)O)cn3C(C)(C)C)C[C@H](C)N1` the growth was 104% (inactive). For `NS(=O)(=O)c1ccc(-n2ncc3c(NC4CCCCC4)ncnc32)cc1`, the growth was 97.5% (inactive). `CCOC(=O)C1=CCC(n2cc(C)c(=O)[nH]c2=O)O1` (centres undefined) was tested, and the growth was 101% (inactive). In the case of `O=CNc1ccc2c(c1)Cc1cc([N+](=O)[O-])ccc1-2`, the growth is reported as 38.9% (inactive). With `CC(=O)[C@H]1CC[C@H]2[C@@H]3C[C@H](C)C4=CC(=O)CC[C@]4(C)[C@H]3C(=O)C[C@]12C` the growth was 94.5% (inactive). `Cc1ccc2nc(SCC(=O)Nc3ccc(-c4nc5ccccc5s4)c(Cl)c3)[nH]c2c1` was tested, and the growth was 107% (inactive). `Cc1ccc(C(=O)Cc2ccccc2)c(O)c1` was tested, and the growth was 94.8% (inactive). For `ICCC(c1ccccc1)(c1ccccc1)c1ccccc1`, the growth was 69.7% (inactive). In the case of `c1ccc(CN=C(NCc2ccccc2)NCc2ccccc2)cc1`, the growth is reported as 72.2% (inactive). With `Oc1ccc(/C=N/Nc2nc3ccccc3s2)c(O)c1` the growth was 49.9% (inactive). With `O=C(CC(C(=O)c1ccccc1)N1CCN(Cc2ccccc2)CC1)c1ccccc1` (centres undefined) the growth was 99.3% (inactive). `CC(NC(N)=S)c1ccccc1` (centres undefined) was tested, and the growth was 98.3% (inactive). `C[C@]12CCC(=O)C=C1CC[C@H]1[C@@H]3C[C@@H](O)[C@](O)(C(=O)CO)[C@@]3(C)C[C@H](O)[C@@]12F` was tested, and the growth was 82.9% (inactive). `O=C(Nc1ccc2c(c1)C(=O)c1ccccc1-2)c1ccccc1` was tested, and the growth was 56.9% (inactive). For `COC(=O)C1=CCC(n2cnc3c(N)ncnc32)O1` (centres undefined), the growth was 103% (inactive). In the case of `CCN(Cc1cccc(S(=O)(=O)[O-])c1)c1ccc(C(=C2C=CC(=[N+](CC)Cc3cccc(S(=O)(=O)O)c3)C=C2)c2ccccc2S(=O)(=O)O)cc1`, the growth is reported as 109% (inactive). In the case of `CC(NC(=O)Oc1cccc2ccccc12)c1ccccc1` (centres undefined), the growth is reported as 97.4% (inactive). With `OC(c1cc(-c2cccc(Cl)c2)nc2ccccc12)C1CCCCN1` (centres undefined) the growth was -5.08% (active). With `O=C(Nc1ccccc1OC(=O)c1ccccc1)c1ccccc1` the growth was 69.6% (inactive). With `Cc1ccccc1NC(=O)NC(CC(N)=O)c1ccc2c(c1)nc(-c1cccc(Oc3ccc(C(C)(C)C)cc3)c1)n2CCCN1CCCCC1C` (centres undefined) the growth was 59.1% (inactive). In the case of `O=C(C(=O)c1cc(Br)ccc1O)c1cc(Br)ccc1O`, the growth is reported as 59.4% (inactive). For `Fc1ccccc1C1c2ccccc2-c2nccn21` (centres undefined), the growth was 97.1% (inactive). With `COc1cc(/C=C\C(C)=N\Nc2ccccc2)ccc1O` the growth was 92.6% (inactive). For `COc1cc(/C=N/NC(=O)c2ccc(C(F)(F)F)nc2Nc2ccc(Cl)cc2C)ccc1O`, the growth was 68.6% (inactive). For `O=Cc1ccccc1C(=O)O`, the growth was 104% (inactive). For `COc1cc(NC(=O)NCc2ccco2)ccc1-c1ccc(NC(=O)NCc2ccco2)cc1OC`, the growth was 69.4% (inactive). For `COc1cccc(/C=N/Nc2nc3ccccc3s2)c1OC`, the growth was 102% (inactive). With `O=C(N/N=C/c1ccc(Cl)cc1Cl)c1ccccc1Nc1cccc(C(F)(F)F)c1` the growth was 53.3% (inactive). For `COc1ccc(NS(=O)(=O)N2CCCCC2)cc1`, the growth was 93% (inactive). `O=c1c2ccccc2c2nccn2c2cc(Cl)ccc12` was tested, and the growth was 112% (inactive). `COc1ccc(-c2ccc(O)c(C(=O)/C=C/c3cc(OC)c(OC)c(OC)c3)c2)cc1` was tested, and the growth was 94.6% (inactive). `Cn1cnc([N+](=O)[O-])c1Sc1nc(N)nc2nc[nH]c12` was tested, and the growth was 43.6% (inactive). In the case of `Cc1cc(=O)oc2cc(OCCn3c(C)nn(-c4ccc(Cl)cc4)c3=O)ccc12`, the growth is reported as 51.8% (inactive). With `O=C1C=CC(=O)N1c1ccccn1` the growth was 96.2% (inactive). In the case of `CCN(CC)c1ccc(N=C2C=CC(=O)C=C2NC(C)=O)cc1`, the growth is reported as 97.5% (inactive). For `CC1CN(C2CCCCC2)C(=O)NC1=O` (centres undefined), the growth was 92.1% (inactive). In the case of `COc1ccc2cc(C3=CC(=O)CCC3)ccc2c1`, the growth is reported as 97.2% (inactive). In the case of `COc1ccc(Cl)cc1Nc1nc(C(F)(F)F)ccc1C(=O)N/N=C/c1c(Cl)cccc1Cl`, the growth is reported as 63% (inactive).

— PubChem BioAssay (NCI)
